The values below come from PubChem BioAssay (EPA / NIEHS).

Test [1] can be described thus: TOX21_p53_BLA_p2_viability: Viability Assessment in the Tox21 HCT-116 p53 Agonism Beta-lactamase Assay, Phase 2 (AID 2283591).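 Also: compound exposure lasted 16 h at 37 °C; actives lower the ATP signal meaning cytotoxicity.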 Summed up:
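HCT-116 p53-bla cells (4000/well) rested 5 h at 37C, then received compounds in DMSO (217-fold dilution) for 16 h at 37C, 5% CO2. After the CCF4 read, CellTiter-Glo was added; ATP luminescence was read after 30 min at room temperature.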

Test [2] concerns the target Cellular tumor antigen p53 (Homo sapiens) (UniProt P04637). As to the kind of experiment: TOX21_p53_BLA_p2_ratio: Tox21 HCT-116 p53 Agonism Beta-lactamase Assay, Ratio, Phase 2 (AID 2283592). Summed up:
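In this cell-based reporter format, HCT116 cells were dosed with chemicals delivered from DMSO by 217-fold dilution and incubated 16 h at 37C. Emission at 460 and 530 nm after 2 h CCF4-AM loading provided the ratio, fitted upward versus DMSO.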

A short description of test [3]: TOX21_p53_BLA_p3_viability: Viability Assessment in the Tox21 HCT-116 p53 Agonism Beta-lactamase Assay, Phase 3 (AID 2283593).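 Also: cells exposed to compound for 16 h before reading.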 In outline: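 HCT-116 cells (4000/well) rested 5 h at 37C, then got DMSO compounds by pin tool (217-fold dilution) for 16 h at 37C, 5% CO2. After the bla read, CellTiter-Glo was added and luminescence read at 30 min, room temperature.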
The target of test [4] is Cellular tumor antigen p53 (Homo sapiens) (UniProt P04637). As to the kind of experiment: TOX21_p53_BLA_p3_ratio: Tox21 HCT-116 p53 Agonism Beta-lactamase Assay, Ratio, Phase 3 (AID 2283596). Summed up: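 HCT116 p53-bla cells (4000/well) given compound in DMSO (217-fold dilution) after 5 h, incubated 16 h at 37C. CCF4-AM substrate 2 h at room temperature; 460/530 nm emission ratio, gain fitted against DMSO.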

Test [5] has the same target. In words: TOX21_p53_BLA_p5_ratio: Tox21 HCT-116 p53 Agonism Beta-lactamase Assay, Ratio, Phase 5 (AID 2283599). Summed up:
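HCT-116 cells carrying a p53-inducible beta-lactamase reporter were seeded at 4000 cells/well and dosed after 5 h with compound in DMSO (217-fold dilution). After 16 h at 37C, CCF4-AM substrate was added for 2 h, and the 460/530 nm emission ratio was scored as gain-of-signal versus DMSO.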

Test [6] in a line: Tanguay_ZF_120hpf_MORT_legacy: (Legacy) Oregon State University Tanguay Lab 120 Hour Post-fertilization zebrafish Assay for Mortality (AID 2283633).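 As to AC50: fitted as increase in binary mortality versus DMSO negative control.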 In outline: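 Brightfield scoring of embryo death (binary) at 24 and 120 hpf; static exposure 6–120 hpf, 28C, sealed and foil-covered. Pronase-dechorionated 5D wild-type larvae, single embryo per well. DMSO 0.64% v/v; trimethyltin chloride 5uM positive control.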

A short description of test [7]: TOX21_p53_BLA_p4_viability: Viability Assessment in the Tox21 HCT-116 p53 Agonism Beta-lactamase Assay, Phase 4 (AID 2283597).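 Also: hits lower the luminescence signal meaning cytotoxicity.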 Summed up: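 We seeded HCT116 p53 reporter cells at 4000/well and waited 5 h. We then added compounds in DMSO at a 217-fold dilution and incubated for 16 h. Viability was read as CellTiter-Glo luminescence after 30 min at RT.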
The nature of test [8]: TOX21_p53_BLA_p5_viability: Viability Assessment in the Tox21 HCT-116 p53 Agonism Beta-lactamase Assay, Phase 5 (AID 2283600). Summed up:
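Compounds, pinned from DMSO at 217-fold dilution, were left on the cells for 16 h. The viability endpoint was ATP content measured by CellTiter-Glo luminescence, where falling signal reflects cytotoxicity.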

For test [9], the target named is Cellular tumor antigen p53 (Homo sapiens) (UniProt P04637). As to the kind of experiment: TOX21_p53_BLA_p4_ratio: Tox21 HCT-116 p53 Agonism Beta-lactamase Assay, Ratio, Phase 4 (AID 2283601). Summed up: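 HCT116 cells carrying an inducible beta-lactamase reporter were plated at 4000 cells/well, rested 5 h, then exposed to compounds in DMSO (217-fold dilution) for 16 h at 37C. CCF4-AM substrate was loaded 2 h at room temperature; 460/530 nm emission ratio scored gain-of-signal versus DMSO.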

Test [10] is described as follows: Tanguay_ZF_120hpf_YSE_legacy: (Legacy) Oregon State University Tanguay Lab 120 Hour Post-fertilization zebrafish Assay for Yolk Sac Edema (AID 2283634).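 As to AC50: actives raise the incidence of yolk sac edema above the DMSO baseline.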 Summed up:
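Binary brightfield scoring of yolk sac edema at 120 hpf; DMSO baseline, gain-of-signal fitting. Dechorionated 5D larvae, one per well, static exposure 6–120 hpf, 28C, 0.64% DMSO. Dead embryos not scored.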

Molecules are shown by their SMILES. Several values for one entry are separate records, joined by “and”; a condition that tells them apart may be missing. Identical values can stand only once. Results filed as inconclusive are left out. More than one record can exist for a structure, and the calls need not agree. Activity calls are given as the source filed them. The calls were made as follows: active = hit-call score of the fitted dose curve at least 0.9, where 1 is the maximum; inconclusive = response in the unintended direction; inactive = score below 0.9.

Chain of Cellular tumor antigen p53 (Homo sapiens) (P04637 whole entry, looked up): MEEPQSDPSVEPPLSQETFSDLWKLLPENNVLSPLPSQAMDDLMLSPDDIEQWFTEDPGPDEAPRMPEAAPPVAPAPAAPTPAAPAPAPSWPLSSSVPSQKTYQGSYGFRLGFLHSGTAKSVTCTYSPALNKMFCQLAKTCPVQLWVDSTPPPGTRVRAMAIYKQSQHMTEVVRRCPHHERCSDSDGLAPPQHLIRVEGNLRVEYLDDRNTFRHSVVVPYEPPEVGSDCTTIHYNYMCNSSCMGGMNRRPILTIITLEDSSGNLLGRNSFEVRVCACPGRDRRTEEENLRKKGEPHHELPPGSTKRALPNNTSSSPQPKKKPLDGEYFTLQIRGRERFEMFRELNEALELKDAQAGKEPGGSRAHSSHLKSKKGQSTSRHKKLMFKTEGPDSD

As to `CCCCCCCCCCCCCCCO`, the molecule was called inactive in [1], in test [2], in [3], in test [4], in test [5] and in test [6].

Regarding `C=CCCCCCCCCC(=O)O`, the molecule was classed as inactive in [1], in test [2], in test [3], in test [7], in test [5] and in test [8]. In addition, the outcome in test [9], in [6] and in test [10] was inactive.

As a reminder, the AC50 is the concentration giving half of the maximal activity seen. On to `Fc1ccccc1[C@@H](F)COC1CCC(Nc2ncnc3[nH]ncc23)CC1` (stereo partly drawn), for which the molecule was classed as inactive in test [1], in [2], in test [3], in test [4], in test [7] and in test [5]. Besides, the molecule was classed as inactive in test [8], in [9] and in test [6]. The AC50 in test [10] was 23.9 µM (active).

Regarding `COc1ccc(/C=C/S(=O)(=O)NC(=O)c2ccc(C)cc2Cl)cc1`, the outcome in [1], in [3], in test [8] and in [6] was inactive. Moreover, the AC50 in test [2] is 28 µM (active); in test [4] it was 29 µM (active); in [5], 29.5 µM (active); in test [9], 21.2 µM (active).

Consider `Cn1c(=O)c2c(ncn2C)n(C)c1=O`, for which the call in test [1], in test [2], in [3], in test [4], in test [7] and in test [5] was inactive. In addition, the result in test [8], in test [9] and in test [6] was inactive.

Consider `CCOC(=O)c1ccc(C2CCC(NC[C@H](O)COc3ccc(O)c(NS(C)(=O)=O)c3)CC2)cc1` (stereo partly drawn), for which the half-maximal activity concentration (AC50) in test [1] was 70.1 µM (active); in [2], 80.4 µM (active); in test [7] it was 60.2 µM (active); in test [9], 84 µM (active). The outcome in [3], in test [4], in [5], in test [8], in [6] and in test [10] was inactive.

Take `COC(=O)c1ccccc1O`: the molecule was classed as inactive in test [1], in test [2], in test [3], in test [4], in test [7] and in test [8]. Moreover, the outcome in test [9], in [6] and in test [10] was inactive.

As to `C[C@](N)(Cc1ccc(O)c(O)c1)C(=O)O`, the call in test [1], in [2], in [3], in [4], in test [7] and in [5] was inactive. Besides, the molecule was classed as inactive in test [8], in test [9], in [6] and in test [10].

Regarding `CC(C)CC(C)(O)C#CC(C)(O)CC(C)C` (stereo not drawn), the molecule was called inactive in [1], in test [2], in test [3], in test [4], in [7] and in test [8]. The outcome in test [9] and in test [6] was inactive.

As for `CCCCC(CC)COC(=O)c1ccc(C(=O)OCC(CC)CCCC)cc1` (stereo not drawn), the call in test [1], in [2], in [3], in [7], in test [5] and in test [8] was inactive. For the same molecule, the result in [9], in [6] and in test [10] was inactive.

Turning to `CCOCCO`, the result in test [1], in [2], in [4], in [7], in test [5] and in test [8] was inactive. The outcome in [9] and in [6] was inactive.

As for `CCC(C)(C)C(=O)O[C@H]1C[C@@H](C)C=C2C=C[C@H](C)[C@H](CC[C@@H]3C[C@@H](O)CC(=O)O3)[C@H]21`, the outcome in test [2], in [4], in [5], in test [8] and in test [9] was inactive. Also, the AC50 in [3] is 75.7 µM (active); in test [7] it was 46.1 µM (active); in test [6] it was 1.45 µM (active); in test [10], 0.649 µM (active).

`NC(=O)NO`: the molecule was classed as inactive in test [1], in test [2], in test [4], in [7], in [5] and in [8]. Further, the result in test [9] and in test [6] was inactive.

For `COC(=O)c1c(Cl)c(Cl)c(C(=O)OC)c(Cl)c1Cl`, the result in test [2], in [3], in test [4], in test [7], in [5] and in [8] was inactive. Besides, the result in test [9] and in test [6] was inactive.

`Nc1nc2ncc(CNc3ccc(C(=O)N[C@@H](CCC(=O)O)C(=O)O)cc3)nc2c(=O)[nH]1`: the outcome in [2], in test [3], in [4], in test [7], in test [5] and in [9] was inactive. For the same molecule, the molecule was called inactive in test [6] and in test [10].

As for `CCN(C(=O)c1cc(C)cc(OC[C@H](C)Nc2ccncc2)c1)C(C)C`, the outcome in test [2], in test [3], in test [4], in [7], in [5] and in [8] was inactive. The result in [9] and in test [6] was inactive.

`O=c1[nH]c2ccc(S(=O)CCN3CCC(Cc4ccc(F)cc4)CC3)cc2o1` (stereo not drawn): the outcome in test [2], in test [3], in [4], in [7], in test [5] and in test [9] was inactive. Also, the call in test [6] and in [10] was inactive.

For the molecule `O=C1CCCCCN1`, the result in [2], in test [3], in test [4], in test [7], in test [5] and in [8] was inactive. The result in test [9], in [6] and in [10] was inactive.

Consider `CC(C)(O)c1coc(S(=O)(=O)NC(=O)Nc2c3c(cc4c2CCC4)CCC3)c1`, for which the outcome in test [2], in [3], in test [4], in [7], in test [5] and in [8] was inactive. The result in [9], in [6] and in test [10] was inactive.

Take `O=C(OC[C@H]1O[C@@H](OC(=O)c2cc(O)c(O)c(OC(=O)c3cc(O)c(O)c(O)c3)c2)[C@H](OC(=O)c2cc(O)c(O)c(OC(=O)c3cc(O)c(O)c(O)c3)c2)[C@@H](OC(=O)c2cc(O)c(O)c(OC(=O)c3cc(O)c(O)c(O)c3)c2)[C@@H]1OC(=O)c1cc(O)c(O)c(OC(=O)c2cc(O)c(O)c(O)c2)c1)c1cc(O)c(O)c(OC(=O)c2cc(O)c(O)c(O)c2)c1`: the AC50 in test [2] is 12.9 µM (active) and 6.14 µM (active); in test [3], 6.6 µM (active); in test [4], 11.2 µM (active) and 5.34 µM (active); in test [7] it was 14.1 µM (active) and 3.93 µM (active); in [5] it was 17 µM (active) and 10.6 µM (active); in test [8], 6.49 µM (active). In addition, in test [9], the AC50 is 7.98 µM (active) and 3.2 µM (active). In addition, the call in test [3], in [8] and in [6] was inactive.
